Measured values published in PubChem BioAssay (Tox21).
Results filed as inconclusive are left out. Active and inactive are the calls of the source. Calls come from the whole dose curve; as a rule, active = well fitted activation curve with a large enough effect in the repeat runs; inconclusive = weak or mixed curves; inactive = flat fitted curve, though single readings scatter.

test: A CellTox Green Cytotoxicity Assay to monitor cytotoxicity in HEK293 cells - 16 hour (AID 1224888); settings: CellTox Green fluorescence; series mostly up to 76.8 µM; activity change: at the top concentration; note: nearly all actives have a fitted effect of over 35% in size
From the text: National Center for Advancing Translational Sciences [NCATS]
NIH Chemical Genomics Center [NCGC]
U.S. Environmental Protection Agency [EPA]
National Institutes of Environmental Health Sciences [NIEHS]
National Toxicology Program [NTP]
Cell-based models are critical for drug discovery. Determining the natural cytotoxic effects resulting from test compounds is an essential research activity. A CellTox Green Cytotoxicity Assay to monitor cytotoxicity in real time of continues cell culture during 40 hours of the compound treatment was used to screen Tox21 10K library compounds in Hek293 cells. CellTox Green Cytotoxicity Assay is a nonlytic, homogeneous, biofluorescent method to measure cytotoxicity in cell culture after experimental manipulation. The assay system uses a proprietary asymmetric cyanine dye that is excluded from viable cells but preferentially stains the dead cell's DNA. […] Viable cells produce no appreciable increases in fluorescence. Therefore, the fluorescence signal produced by the binding interaction with dead cell DNA is proportional to cytotoxicity.
The mixture of Hek293 cell suspension and reagents were dispensed at 600cells/6 ul/well in 1536-well tissue culture treated black solid bottom plates using a Multidrop dispenser. After the assay plates were incubated at a 37 C/5% CO2 incubator for 5 hours, 23 nL of compounds dissolved in DMSO, positive and negative controls was transferred to the assay plate by a pintool work station. The plates were incubated at 37 C for 40 hours. The fluorescence intensity were measured at 0h, 8h, 16h, 24h, 32h and 40h time points using ViewLux plate reader during compound treatment.
% is set by controls: 0 for no effect and ±100 for the full control effect.

Compound | activity change
CCCCCCCCS | -1.74% (inactive)
CCc1ccc2c(c1)C(=O)c1ccccc1C2=O | -0.171% (inactive)
CCCCCCOC(=O)c1ccccc1 | 7.79% (inactive)
O=P(c1ccccc1)(c1ccccc1)c1ccccc1 | 17.6% (inactive)
Clc1cccc(C(c2ccc3nc[nH]c3c2)n2ccnc2)c1 (stereo not given) | 4.2% [at 35.3 µM, hits give high values] (inactive)
CC(CN=Cc1ccccc1O)N=Cc1ccccc1O (stereo not given) | 2% (inactive)
C=C[Si](OCC)(OCC)OCC | -4.53% (inactive)
Cc1c(-c2cccnc2)c2ccccc2n1CCCCC(=O)O | -13.4% (inactive)
Cc1cccc(C)c1NC(=O)CN1CCCC1 | 1.78% [at 35.3 µM, hits give high values] (inactive)
SCCOCCOCCS | -19.1% (inactive)
CC(=O)OCC(=O)[C@@]1(O)CC[C@H]2[C@@H]3CCC4=CC(=O)C=C[C@]4(C)[C@@]3(F)[C@@H](O)C[C@@]21C | 14% [at 35.3 µM, hits give high values] (inactive)
Cc1cc(C)n(CO)n1 | -0.749% (inactive)
Cc1ccc(NC=O)c(C)c1 | 9.46% (inactive)
Cc1cc(SC2=C(O)C[C@@](CCc3ccc(N)cc3)(C(C)C)OC2=O)c(C(C)(C)C)cc1CO | -11.6% (inactive)
O=c1[nH]nc(-c2ccc([N+](=O)[O-])o2)o1 | 10.4% (inactive)
CCCCCCCCCCCCCCCCCCCl | 11.7% [at 6.97 µM, hits give high values] (inactive)
O=C(O)c1ccccc1[N+](=O)[O-] | 2.86% (inactive)
O=C(Cl)c1ccc(F)c(Cl)c1 | -0.171% (inactive)
COc1cc(CNC(=O)CCCC/C=C/C(C)C)ccc1O | 9.63% (inactive)
CC(C)(C(=O)O)c1ccc(C(O)CCCN2CCC(C(O)(c3ccccc3)c3ccccc3)CC2)cc1 (stereo not given) | 8.6% [at 35.3 µM, hits give high values] (inactive)

Compound | activity change
C[C@H](N)C(=O)N[C@@H](C)C(=O)NC1[C@H]2CN(c3nc4c(cc3F)c(=O)c(C(=O)O)cn4-c3ccc(F)cc3F)C[C@@H]12 (stereo not given in full) | -2.48% [at 35.3 µM, hits give high values] (inactive)
CC1(C)[C@@H]2CC[C@]3(C2)[C@@H]1C(=O)CCC3(C)C | 11.7% (inactive)
O=Cc1ccc(Cl)c([N+](=O)[O-])c1 | -1.1% (inactive)
O=C(OCCN1CCOCC1)c1cccnc1Nc1cccc(C(F)(F)F)c1 | -19.4% [at 35.3 µM, hits give high values] (inactive)
CO[C@@H]1COCC[C@@H]1N[C@@H]1CC[C@@](C(=O)N2CCc3ncc(C(F)(F)F)cc3C2)(C(C)C)C1 | -9.93% (inactive)
O=C(O)COCC(=O)O | -3.9% (inactive)
CCCCOC(=O)C(C)Oc1ccc(Oc2ccc(C(F)(F)F)cn2)cc1 (stereo not given) | 0.305% (inactive)
CCC(C)C1N=C(C)C(C)S1 (stereo not given) | 1.4% (inactive)
CC(CC(C#N)(c1ccccc1)C(C)C)N(C)C (stereo not given) | -11.2% [at 35.3 µM, hits give high values] (inactive)
Cc1ccc(Cl)c(OCC(O)CNC(C)(C)C)c1 (stereo not given) | 8.42% [at 35.3 µM, hits give high values] (inactive)
CCC(=O)O[C@@H]1C[C@H]2CC[C@]1(C)C2(C)C | -5.48% (inactive)
Cc1nc(C)c(C)nc1C | -1.2% (inactive)
CCOC(=O)CC(O)(CC(=O)OCC)C(=O)OCC | 1.11% (inactive)
O=C(O)c1c2ccccc2cc2ccccc12 | 0.0342% (inactive)
O=C(O)c1ccncc1 | 0.761% (inactive)
C=Cc1ccc(C=C)cc1 | -7.4% (inactive)
O=C(OCCCCCOC(=O)c1ccccc1)c1ccccc1 | -8.64% (inactive)
CO[C@@H]1[C@@H](O[C@@H]2O[C@H](C)[C@@H](O[C@H]3C[C@@](C)(O)[C@@H](O)[C@H](C)O3)[C@H](N(C)C)[C@H]2O)[C@@H](CC=O)C[C@@H](C)[C@@H](O[C@@H]2CC[C@H](N(C)C)[C@@H](C)O2)/C=C/C=C/C[C@@H](C)OC(=O)C[C@H]1OC(C)=O | -0.344% [at 35.3 µM, hits give high values] (inactive)
CC(=O)Oc1cccc2c1C(=O)c1c(OC(C)=O)cc(C(=O)O)cc1C2=O | -1.02% [at 35.3 µM, hits give high values] (inactive)
CCn1nc(Cc2ccccc2)cc1C1CCN(C[C@H]2C[C@H](N(C)[C@@H](C(=O)O)C(C)C)C[C@@H]2c2cccc(F)c2)CC1 | 8.19% (inactive)
